TDP1 cell noCPT: qHTS for Inhibitors of human tyrosyl-DNA phosphodiesterase 1 (TDP1): qHTS in cells in absence of CPT; hit rate 15% among 420,000; Potency, µM (highest dose often 46.2 µM), without a hit: top-dose activity change, negative = growth inhibition, usual class: inhibitors; DT40 Tdp1-/- hTDP1 cells, no CPT, ATP luminescence, 48 h; AID 686978, 2013; further: potency means the concentration at half of the fitted maximal effect; on the % scale 0 is the no-effect control and ±100 the full control effect; nearly all actives have a fitted effect of over 55% in size
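Readout: luminescence from CellTiter-Glo after 30 min in the dark at RT. Cells: DT40 Tdp1-/- with stable hTDP1, 400/well. Exposure: compounds alone, ≥48 hr, 37 °C.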
IL-1B inflam inh: inhibitors of inflammasome signaling (IL-1 beta secretion); activity change, % at 57.5 µM; THP-1 LPS/ATP IL-1B secretion, AlphaLISA, 16 h; active compounds read low; hit rate 4.7% among 360,000; AID 743279; in the data active means activity change below about -50%; inconclusive means mostly about -30% to -49%; further: on the % scale 0 is the no-effect control and ±100 the full control effect
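Secreted IL-1B measured by AlphaLISA bead assay after 16 h compound exposure of THP-1 cells; compounds (final up to 57.5 uM) added 1 h before LPS (250 ng/mL) and ATP (1.25 mM) stimulation; lower signal means less secretion.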
TDP1 block: TDP1 (human) enzyme inhibition. Q9NUW8. recombinant TDP1, AlphaScreen DNA substrate cleavage. Potency, µM (highest dose often 130 µM), for inactives: top-dose activity change, negative = inhibition, usual class: inhibitors. hit rate 0.28% among 350,000. AID 485290; further: potency means the concentration at half of the fitted maximal effect; on the % scale 0 is the no-effect control and ±100 the full control effect; nearly all actives have a fitted effect of over 40% in size
Target sequence (Q9NUW8 whole entry, looked up): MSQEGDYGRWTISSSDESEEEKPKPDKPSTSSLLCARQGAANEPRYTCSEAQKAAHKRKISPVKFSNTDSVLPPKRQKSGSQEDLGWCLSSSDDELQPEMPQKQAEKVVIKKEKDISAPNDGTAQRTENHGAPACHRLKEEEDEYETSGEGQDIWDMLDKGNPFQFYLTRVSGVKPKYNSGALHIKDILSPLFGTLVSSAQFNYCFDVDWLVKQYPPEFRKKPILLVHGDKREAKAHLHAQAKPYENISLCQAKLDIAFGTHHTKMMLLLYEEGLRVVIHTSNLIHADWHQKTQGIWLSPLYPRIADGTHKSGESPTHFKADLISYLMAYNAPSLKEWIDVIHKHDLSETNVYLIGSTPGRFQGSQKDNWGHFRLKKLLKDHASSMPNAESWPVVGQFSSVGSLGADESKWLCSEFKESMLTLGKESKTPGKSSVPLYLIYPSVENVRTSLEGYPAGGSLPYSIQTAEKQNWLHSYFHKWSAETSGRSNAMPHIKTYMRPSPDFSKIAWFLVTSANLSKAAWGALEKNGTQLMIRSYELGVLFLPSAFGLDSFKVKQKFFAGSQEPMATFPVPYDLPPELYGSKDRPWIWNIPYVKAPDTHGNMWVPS
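AlphaScreen read-out: signal falls as enzyme removes the 3' tyrosine-FITC from a 5'-biotinylated DNA oligo (15 nM, 5 min, RT). Enzyme was E. coli-made recombinant Tdp1 at 1 nM, exposed to compound for 15 min beforehand; beads 10 ug/ml, 10 min.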
HepG2 tox: counter-screen for TGF-b inhibitors: cytotoxicity in HepG2 cells; HepG2 CAGA-GFP viability, ATP luminescence, 18 h; Potency, µM (series often up to 46.1 µM), for the others: top-dose activity change, negative = cytotoxicity, actives largely listed as cytotoxic; AID 588856; hit rate 0.76% among 410,000; further: potency means the concentration at half of the fitted maximal effect
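HepG2 CAGA-GFP cells (1000/well, DMEM with 1% FBS) received compound, then TGF-beta at 500 pg/mL final, and were incubated 18 hours at 37 degrees C. Viability was read by CellTiter-Glo luminescence. Media-only wells were set as complete cell-killing and DMSO as no toxicity.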
DT40 TDP1 CPT: DT40-hTDP1 cell growth loss with CPT; chicken DT40 Tdp1-/-;hTDP1 cells + 20 nM CPT, ATP luminescence, 48 h; hit rate 12% among 420,000; Potency, µM (titrated, usually from 46.2 µM), without a hit: at the highest dose activity change, negative = growth inhibition, actives largely listed as inhibitors; further: potency means the concentration at half of the fitted maximal effect; on the % scale 0 is the no-effect control and ±100 the full control effect; nearly all actives have a fitted effect of over 55% in size
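Chicken DT40 Tdp1-/- cells complemented with human TDP1, 400 cells/well, exposed to compounds plus 20 nM camptothecin for at least 48 h at 37 C; viability read as ATP content by CellTiter-Glo luminescence.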
TGFb inhibitor: blocks TGF-b signaling | Potency, µM (top dose mostly 46.1 µM), for the others: at the top dose activity, negative = inhibition, usual class: inhibitors | HepG2 CAGA-GFP TGF-b/SMAD3 reporter, GFP fluorescence, 18 h; TGF-beta stimulated, 500 pg/mL final | hit rate 1.2% among 410,000; further: potency means the concentration at half of the fitted maximal effect; on the % scale 0 is the no-effect control and ±100 the full control effect; nearly all actives have a fitted effect of over 65% in size
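GFP signal (ex488/em500-530) from TGF-beta-stimulated HEPG2 CAGA-GFP cells, 500 pg/mL final, 18 h at 37 degrees C in DMEM plus 1% FBS, normalized to unstimulated and DMSO-stimulated controls.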
Active calls of the source: *; i = inactive; ? = inconclusive; nt = not tested or not shown; [ ] = dose if it differs, or a comment. Rows were chosen to be rich in hits. Some 18% of all compounds tested hit in one or more screens of this group. Unless noted, the call rests on the fitted dose curve; in most records, active means well fitted curve in the direction sought with a large enough effect; inconclusive means small, poorly fitted or top-dose-only effect, or another doubt; inactive means no such curve, though single readings can be large; an effect the other way counts as inactive or inconclusive.

SMILES	TDP1 cell noCPT	IL-1B inflam inh	TDP1 block	HepG2 tox	DT40 TDP1 CPT	TGFb inhibitor
O=C(COc1ccc(Br)cc1Br)NC1CCCC1	?	-22	0%	-23%	4.1µM*	?
CCOC(=O)N1CCN(S(=O)(=O)c2ccc(Br)s2)CC1	13µM*	15	5%	-7%	?	?
CCN(CC)CCOC(c1ccccc1)c1ccc(C)cc1 (stereo not drawn)	?	?	0%	-47%	?	-9%
CCOc1ccccc1NC(=O)C1CCN(S(=O)(=O)c2ccc3[nH]c(=O)ccc3c2)CC1	-19%	nt	-2%	-23%	-5%	-1%
Cc1cccc(Cn2c(C)c(CNC3CCCCCC3)c(C(=O)O)c2C)c1	-19%	nt	0%	4%	-22%	-1%
COc1cc(C(C)C)c2c(c1)S(=O)(=O)N(COc1cc(=O)n3cccc(OCCN4CCCCC4)c3n1)C2=O	nt	nt	17%	nt	nt	nt
CCN1CC(CN(C)Cc2cn(-c3ccc(C)cc3)nc2-c2ccc(F)cc2)CC1=O (stereo not drawn)	?	-21	3%	-1%	?	-1%
Cc1ccc(OCCn2c(CNc3cccc(C)c3)nc3ccccc32)cc1	?	nt	9%	-35%	?	13µM*
O=C(COC(=O)Cc1ccccc1F)NC(=O)NC1CCCC1	-20%	2	0%	-3%	-1%	3%
Cc1ccc(Nc2nc(N)nc(COC(=O)C3=COCCO3)n2)cc1	10%	?	3%	-6%	2%	3%
CC1CN(S(=O)(=O)c2ccccc2)CN1C(=O)N1CCOCC1 (stereo not drawn)	6%	8	8%	1%	13%	-7%
C/C(=N\N1CCN(C2c3ccccc3-c3ccccc32)CC1)c1ccncc1	16µM*	-3	8%	-3%	16µM*	?
CC(NN)c1ccccc1 (stereo not drawn)	-11%	nt	nt	nt	-7%	nt
Cc1noc(/C=C/c2ccccc2F)c1S(=O)(=O)N1CCC(C(=O)N2CCOc3ccccc32)CC1	?	nt	2%	0%	?	-3%
Cc1nn(C(C)C(=O)N2CCN(c3ccccn3)CC2)c(=O)c2cc3occc3n12 (stereo not drawn)	-6%	-1	-2%	-5%	-4%	?
O=C(N1CCN(Cc2ccc3c(c2)OCO3)CC1)C(Cl)(Cl)Cl	-13%	-22	nt	0%	0%	7%
CCOC(=O)C1(C)C(=O)CC2c3nc4ccccc4cc3CN2C1=O (stereo not drawn)	?	0	nt	-41%	?	-6%
CCOc1ccc(C(=O)CCN2CCCCC2)cc1	?	-6	-4%	-30%	21µM*	?
Cc1ccc(N(CC(O)Cn2c3ccccc3c3ccccc32)S(C)(=O)=O)cc1 (stereo not drawn)	?	-66*	4%	-52%	-20%	?
COc1ccc(NC(C)=O)cc1S(=O)(=O)N1CCN(Cc2cccs2)CC1	-33%	36	?	-3%	7%	14%
O=C(NCc1ccco1)c1cnn2c(C(F)F)cc(-c3ccccc3)nc12	-26%	-4	2%	-14%	-29%	8%
C=CCN(Cc1cccs1)C(=O)CN1CCN(S(=O)(=O)c2ccc3c(c2)OCCCO3)CC1	?	-20	-2%[56.1 µM]	-22%	?	?
c1ccc(-n2ncc3c(NC4CCCCCC4)ncnc32)cc1	?	-53*	nt	-24%	?	-16%
O=C(NCCc1ccccc1)c1nnc(CS(=O)(=O)c2ccccc2)o1	?	-12	nt	-8%	-9%	-2%
CCOC(=O)[C@]12CCCC=C1N(Cc1ccc(Cl)cc1Cl)C(=O)[C@H](CC(=O)NCC1CCCCC1)C2	?	-62*	nt	nt	23µM*	nt
SMILES	TDP1 cell noCPT	IL-1B inflam inh	TDP1 block	HepG2 tox	DT40 TDP1 CPT	TGFb inhibitor
Cc1csc(=O)n1CC(=O)OCC(=O)Nc1ccc(Cl)cc1F	-23%	-18	nt	-13%	-17%	-11%
CC(=O)OCON[N+]([O-])=NC(C)C	?	nt	0%	-1%	11µM*	?
CCOC(=O)c1ccc(NC(=O)COc2ccccc2CNCCc2ccccc2)cc1	?	-88*	3%	-109%	?	?
Cc1[nH]c(C)c(S(=O)(=O)Nc2ccc(OC(F)(F)F)cc2)c1C(=O)N1CCCCC1	16µM*	?	4%	-33%	21µM*	-5%
O=C(CCS(=O)(=O)c1ccc(Cl)cc1)NCCc1c[nH]c2ccccc12	-16%	-4	5%	-9%	-25%	-10%
COc1ccccc1NC(=O)Cn1nnc(C(=O)NCc2cccs2)c1N	0.46µM*	37	1%	14%	0.58µM*	-29%
CN(Cc1ccccc1)C(=O)c1ccc(Nc2nc(C(N)Cc3ccccc3)cs2)nc1 (stereo not drawn)	13µM*	-9	nt	16µM*	15µM*	?
CCn1c(C(=O)N2CCCC(C(=O)N3CCN(c4cc(C)ccc4C)CC3)C2)cc2sccc21 (stereo not drawn)	13µM*	nt	4%	-17%	?	i
Cc1ccc(N2C(=O)CC(Sc3ccccc3C(=O)O)C2=O)cc1C (stereo not drawn)	12µM*	0	2%	3%	4.1µM*	5%
Cc1cc(S(=O)(=O)Nc2ccc3c(c2)n(C)c(=O)n3C)ccc1F	29µM*	-18	5%	-18%	21µM*	-1%

Screening results (PubChem BioAssay)
